# KCNH2 WT inh: KCNH2 (human, wildtype) channel inhibition; AID 720551; U2OS, BacMam KCNH2, thallium flux FluxOr; hits give low values; actives 0.37% (n = 340,000); activity change, % at 1.84 µM;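 active means maximum activity change below -70%; inconclusive means maximum activity change between -70% and -50%; inactive means maximum activity change above -50%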
#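 U2OS cells transduced with wild-type KCNH2 virus are loaded with FluxOr dye for 45 min, and thallium flux is measured in kinetic reads before and after stimulation buffer. Rate constants are normalized to DMSO controls.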
# PTHR1 ag: PTHR1 (human) receptor agonism | Q03431 | HEK293 GP2 PTHR1 cells, GloSensor cAMP luminescence, 1 h | Potency, µM (doses to about 115 µM), hits mostly activators | actives 0.075% (n = 410,000); further: nearly all actives have a fitted effect of over 55% in size
# Target sequence (Q03431 whole entry, looked up): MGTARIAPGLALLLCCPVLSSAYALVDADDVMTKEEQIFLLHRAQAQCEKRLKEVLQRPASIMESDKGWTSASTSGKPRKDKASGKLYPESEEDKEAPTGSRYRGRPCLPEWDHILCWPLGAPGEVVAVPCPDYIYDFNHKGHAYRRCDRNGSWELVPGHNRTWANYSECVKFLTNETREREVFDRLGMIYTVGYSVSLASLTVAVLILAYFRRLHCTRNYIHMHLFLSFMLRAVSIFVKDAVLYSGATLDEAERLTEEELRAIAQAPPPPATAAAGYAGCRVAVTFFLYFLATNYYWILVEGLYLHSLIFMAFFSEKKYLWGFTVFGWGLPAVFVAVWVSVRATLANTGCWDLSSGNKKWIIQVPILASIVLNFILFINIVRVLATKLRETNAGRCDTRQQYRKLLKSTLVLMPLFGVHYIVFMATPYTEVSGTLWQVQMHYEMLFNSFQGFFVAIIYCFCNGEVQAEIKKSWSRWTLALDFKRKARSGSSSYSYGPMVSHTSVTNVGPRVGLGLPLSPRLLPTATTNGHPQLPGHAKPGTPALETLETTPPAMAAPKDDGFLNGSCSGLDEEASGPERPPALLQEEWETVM
#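 HEK-293-derived GP2 cells expressing PTHR1 and a GloSensor cAMP reporter, 3,000/well, plated overnight, given luciferin plus IBMX (each 0.5 mM as added) for 1 h at 37 °C, then compound for 1 h at 37 °C. Luminescence was read after 15 min at room temperature.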
# GRP78 ERSR act: inducers of ER stress response in human glioma cells. U87-MG GRP78 promoter luciferase reporter, 16 h. Potency, µM, most hits filed as activators. actives 0.02% (n = 420,000). AID 602332; further: series mostly up to about 76 µM; nearly all actives have a fitted effect of over 35% in size
#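 Stably transfected U87-MG human glioma cells carrying a GRP78-based luminescent sensor were seeded at 1000 cells/well, pin-dosed with compounds and incubated 16 h. Luciferase reagent was then added, and end-point luminescence was read after 10 min at room temperature.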
# KCNH2 3.1 inh: blocks the human KCNH2 3.1 channel isoform | U2OS KCNH2 3.1, thallium flux FluxOr; hits give low values | activity change, % (tested at about 1.8 µM) | actives 0.95% (n = 340,000);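 active means maximum activity change below -70%; inconclusive means maximum activity change from -70% to -50%; inactive means maximum activity change above -50%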;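 further: thallium influx rate constant from kinetic fluorescence after stimulation buffer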
#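 Steps: virus added to U2OS suspension (4 h, RT, dark); medium with 10% FBS added, cells plated, 37 C overnight; FluxOr/Red40 loading buffer 45 min RT; stimulation buffer, 2 min kinetic read; rate constant normalized.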
# RXFP1 agonist: RXFP1 (human) receptor agonism; Potency, µM (titrated, usually from 57.5 µM), most hits filed as activators; Q9HBX9; AID 2676; HEK293T-RXFP1 cAMP TR-FRET, 30 min; response scale: percent of porcine relaxin response, buffer zero; actives 0.3% (n = 370,000); further: nearly all actives have a fitted effect of over 60% in size
#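 Agonist response is measured as cAMP accumulation in an RXFP1-transfected HEK293T line under PDE4 inhibition. Values are scaled between buffer-only and 29 nM porcine relaxin, and EC50s come from standard Hill equation fits.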
# RXFP1 antag: blocks the human relaxin receptor RXFP1. Q9HBX9. HEK293-RXFP1, relaxin-stimulated cAMP HTRF, 30 min; hits give low values. activity change, negative = inhibition, % at 57.5 µM. actives 0.59% (n = 350,000);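 active means activity change of -60% or lower, but not beyond a set lower limit; inconclusive means change between -60% and -40%, or beyond the set limit; inactive means change above -40%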
# Hits are given with their value; . = inactive; ? = inconclusive; / = no result given. A selection: hits, their analogues and other compounds. The true share with any hit is near 1.4%. Unless noted, the call rests on the fitted dose curve; in most records, active means well fitted curve in the direction sought with a large enough effect; inconclusive means small, poorly fitted or top-dose-only effect, or another doubt; inactive means no such curve, though single readings can be large; an effect the other way counts as inactive or inconclusive.
SMILES,KCNH2 WT inh,PTHR1 ag,GRP78 ERSR act,KCNH2 3.1 inh,RXFP1 agonist,RXFP1 antag
COc1ccc(N2C(=O)CC(c3ccccc3)CC2=O)cc1,.,.,.,.,.,/
O=C(NNC(=O)c1cccs1)c1cccnc1,.,.,.,.,.,.
COc1ccc(NS(=O)(=O)c2ccc(N3CCOCC3)c(NC(=O)c3ccc(OC)cc3)c2)cc1,.,.,.,.,.,.
O=C(CCCC(=O)N(c1ccc2c(c1)OCCO2)C(C(=O)NC1CCCCC1)c1ccc(F)cc1)Nc1ccccn1 (stereo unspecified),.,.,.,-76,.,.
CCN(CCn1cccn1)C(=O)CCc1nnc(-c2ccccc2)o1,.,.,.,.,.,.
COc1cccc(/C=C/C(=O)OCC(=O)NC2CC2)c1,.,.,.,.,.,.
CC(Nc1ccc(Br)cn1)c1cc(Cl)ccc1O (stereo unspecified),.,.,.,-72.1,.,.
CCNS(=O)(=O)c1ccc(CCC(=O)NCCC2=CCCCC2)cc1,-243.4,.,.,.,.,.
CCCN1CCC(=O)N([C@H](CSc2ccccc2)Cc2ccccc2)CC1,.,.,.,?,.,/
Cc1ccc(N2CCN(/N=C/c3c(C)nn(-c4ccccc4)c3Cl)CC2)cc1,/,.,.,-90,.,.
O=C(CCCn1c(=S)[nH]c2cc3c(cc2c1=O)OCO3)NCc1ccccc1Cl,.,.,.,.,?,-108
Cn1c2ccccc2c2cc(/C=N/NC(=O)c3cc(O)ccc3O)ccc21,.,.,.,.,.,-112.4
OC[C@@H](O)[C@@H](O)[C@H](O)[C@H](O)CO,.,.,.,.,.,.
CC(C)(C)NC(=O)C(c1ccncc1)N(C(=O)Cn1nnc(-c2ccc(F)cc2)n1)c1cccc(F)c1 (stereo unspecified),.,10µM,.,.,.,.
Cc1cc(O)cc(O)c1C(=O)O,/,/,.,/,/,/
CC(C(=O)NCC1CCCCC1)N(C)Cc1ccc(Br)cc1 (stereo unspecified),.,.,.,.,.,.
Cc1ccc(NC(=O)c2nc[nH]c2C(=O)N2CCC(C)CC2)cc1,.,.,.,-134,.,/
Cc1ccc(Nc2cc(C(=O)NC3CCCC3)c3ccccc3n2)c(C)c1,/,.,.,/,.,.
COc1ccc(OCC(=O)NNC(=O)C(=O)Nc2cc(OC)ccc2OC)cc1,.,.,.,.,.,.
C/C(=N/n1cnnc1)c1cccnc1,.,16µM,.,.,.,.
COc1cc(C2SCCS2)cc(Br)c1Oc1ncccc1[N+](=O)[O-],.,.,.,.,.,.
CC1CCCN(C(=O)c2ccc([N+](=O)[O-])o2)C1 (stereo unspecified),.,.,.,.,.,.
CC(C)C[C@@H](CSc1ccccc1)N1CCN(CCc2ccccc2)CCC1=O,-77,.,.,-101,.,/
O=C(NCc1ccccn1)Nc1ccc(F)c(Cl)c1,.,.,.,.,.,.
O=C(COC(=O)C1CCN(S(=O)(=O)c2ccc(Cl)c(C(F)(F)F)c2)CC1)NCc1ccco1,.,.,.,.,.,.
SMILES,KCNH2 WT inh,PTHR1 ag,GRP78 ERSR act,KCNH2 3.1 inh,RXFP1 agonist,RXFP1 antag
Cn1c(-c2sc3cc(C(F)(F)F)cnc3c2-c2ccccn2)n[nH]c1=S,.,.,.,.,.,?
CCCCc1ccc(NC(=O)C(=O)NCCN2CCN(C(=O)c3ccc([N+](=O)[O-])cc3)CC2)cc1,?,.,.,-100.8,.,.
COc1cccc(CC2(CO)CCCN(C/C=C/c3ccccc3OC)C2)c1 (stereo unspecified),-71,.,.,-86,.,.
CCOc1ccc(-c2cn(-c3ccccc3OC)c(=S)[nH]2)cc1,.,.,.,.,.,.
CCN1CCCC1CNc1ncnc2c1[nH]c1ccc(Cl)cc12 (stereo unspecified),-112,.,.,-110,.,.
Cc1ccccc1CN1C(=O)/C(=C\c2ccc(C(=O)NCCN3CCOCC3)cc2)Sc2ccccc21,.,.,.,.,.,.
O=C1c2sccc2-c2cccc3cccc1c23,.,.,.,.,/,.
O=C(Cn1nnc(-c2ccc(OCc3ccccc3F)cc2)n1)N1CCOCC1,.,.,.,-90,.,.
O=C(NC1CCCC1)C1CCCN1C(=O)Nc1ccccc1 (stereo unspecified),.,.,.,-87,.,.
O=C(Nc1ccc(Nc2ccccc2)cc1)c1ccc(Cl)c([N+](=O)[O-])c1,.,.,.,.,.,.
O=C(NCCN1CCN(c2ccc([N+](=O)[O-])cc2)CC1)NCc1ccccc1,.,.,.,-73.4,.,.
CCOC(=O)c1ccc(S(=O)(=O)N2CCN(CC(O)COc3ccc(C#N)cc3)CC2)cc1 (stereo unspecified),.,.,.,?,.,.
O=C(COC(=O)c1cc(S(=O)(=O)N2CCOCC2)ccc1O)Nc1cc(S(=O)(=O)N2CCCC2)ccc1Cl,-146.5,.,.,-193.9,.,.
CC1CCC(C(=O)NC(C(=O)Nc2ccccn2)C(C)C)CC1 (stereo unspecified),.,.,.,.,.,.
COc1ccc(C(=O)N/N=C\C(C)=C\c2ccccc2)cc1OC,.,.,.,-98,/,.
c1ccc(-c2nc3ccccc3[nH]2)cc1,.,.,.,.,.,/
COc1cc(C2C(C#N)=C(N)Oc3c2ccc2ccccc32)ccc1OCC(=O)Nc1cccc(C)c1 (stereo unspecified),.,.,.,.,.,-78
Cc1ccc(C(=O)c2c3ccc(C(F)(F)F)cc3[n+]([O-])n2CCCC(N)=O)cc1,.,.,.,-79.2,.,/
Cc1ccc2c(c1)nnn2C1CCN(C(=O)c2ccccc2F)CC1,.,.,.,.,.,.
CC(=O)c1cccc(NC(=O)N2CCCC2C(=O)NC2CCCC2)c1 (stereo unspecified),.,.,.,.,.,.
Cc1ccc(S(=O)(=O)NC(=O)NCc2ccc(F)cc2)cc1,.,.,.,.,.,.
Cc1ccc(C)c(N2CCN(C(=O)CCCn3c(=S)[nH]c4cc5c(cc4c3=O)OCO5)CC2)c1,.,.,.,.,.,-102
CCOC(=O)c1c(NC(=O)CSc2n[nH]c(-c3ccco3)n2)sc(C)c1C,.,.,.,.,.,-75
CN(C)c1ccc(-n2cccc2/C=C/[N+](=O)[O-])cc1,.,.,.,.,.,-83
COCCCN1CCN(C2Cc3ccccc3Sc3ccc(Cl)cc32)CC1 (stereo unspecified),?,.,.,-86,.,/
CC1CCN(C(=O)c2cc3c(ccc4ccccc43)o2)CC1,.,.,.,.,.,-60

# Assay outcomes as filed in PubChem BioAssay.
